High-throughput results (PubChem)
BAZ2B block – qHTS Assay for Inhibitors of BAZ2B. AlphaScreen BAZ2B-H3K14Ac peptide displacement. Potency, µM (titrated, usually from 114 µM), for inactives: at the top dose activity change, negative = inhibition, most hits filed as inhibitors. 360,000 tested, 4.4% active; also: % is scaled to controls: 0 for no effect and ±100 for the full control effect; nearly all actives have a fitted effect of over 60% in size
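AlphaScreen displacement: compounds (up to 110uM) incubated 30 min at room temperature with a preformed 50 nM BAZ2B/50 nM biotinylated H3K14Ac peptide complex in PBS pH 7.4 with Tween-20. Donor and acceptor beads at 10 ug/mL final added, 20 min light-protected before reading.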
G9a inh – qHTS Assay for Inhibitors of Histone Lysine Methyltransferase G9a; Histone-lysine N-methyltransferase EHMT2 (Homo sapiens), Q96KQ7; G9a H3K9 monomethylation, AlphaScreen, 2 h; Potency, µM (titrated, usually from 102 µM), for inactives: at the top dose activity, negative = inhibition, most hits filed as inhibitors; 350,000 tested, 8.8% active; AID 504332, 2011; also: % is scaled to controls: 0 for no effect and ±100 for the full control effect; nearly all actives have a fitted effect of over 75% in size
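Step 1: enzyme (final 20 nM) with compound, 15 min RT. Step 2: substrate peptide 500 nM and SAM 20 uM, 2 h RT. Step 3: anti-H3K9me1 antibody and AlphaScreen beads, 10 min, then plate read.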
JMJD2A Tudor inh – qHTS Assay for Inhibitors of JMJD2A-Tudor Domain; Lysine-specific demethylase 4A (Homo sapiens), O75164; AlphaScreen JMJD2A-Tudor / H3K4me3 peptide binding; Potency, µM (top dose mostly 114 µM), for inactives: top-dose activity change, negative = inhibition, hits mostly inhibitors; 390,000 tested, 4.4% active; AID 504339, 2011; also: % is scaled to controls: 0 for no effect and ±100 for the full control effect; nearly all actives have a fitted effect of over 50% in size
12-LOX inh – Primary qHTS assay for inhibitors of human arachidonate 12S-lipoxygenase (ALOX12): Round 2; purified 12hLO, xylenol orange hydroperoxide absorbance; Potency, µM (series often up to 108 µM), without a hit: at the top dose activity change, negative = inhibition, usual class: inhibitors; 580,000 tested, 1.1% active; AID 1671190, 2021; also: % is scaled to controls: 0 for no effect and ±100 for the full control effect
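Purified human 12hLO (150 nM final) in 25 mM Hepes, 0.01% Triton X-100, pH 7.0 was preincubated 15 min at room temperature with compound. Then 40 uM arachidonic acid was added, 30 min. Hydroperoxide was read by Fe-XO absorbance ratio 573/405 nm.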
HP1b chromo inh – HTS for Inhibitors of HP1-beta Chromodomain Interactions with Methylated Histone Tails; Chromobox protein homolog 1 (Homo sapiens), P83916; AlphaScreen HP1-beta / biotin-H3K9me3 peptide binding; Potency, µM (highest dose often 114 µM), inactives show top-dose activity change, negative = inhibition, hits mostly inhibitors; 390,000 tested, 0.56% active; AID 540317, 2011; also: nearly all actives have a fitted effect of over 70% in size
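Compound inhibition of the preformed complex between 50 nM HP1-beta and 50 nM biotinylated H3K9me3 peptide was read by AlphaScreen. Buffer was PBS pH 7.4 with 0.01% Tween-20. Incubations ran 30 min at room temperature, with 10 ug/mL donor/acceptor beads.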
Sfp PPTase inh – qHTS Assay for Inhibitors of Bacillus subtilis Sfp phosphopantetheinyl transferase (PPTase); 4'-phosphopantetheinyl transferase ffp (Bacillus subtilis), Q9F4F7; Biochemical Sfp PPTase activity, qHTS; Potency, µM, without a hit: largest response in the series, negative = inhibition, most hits filed as inhibitors; 310,000 tested, 3.5% active;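 also: the enzyme is Sfp with the accession as filed and its product quenches rhodamine fluorescence; 0% = enzyme reaction without inhibitor and -100% = no enzyme wells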
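Reaction rates are the 30-min fluorescence difference (ex 525, em 598 nm) in wells containing 15 nM Sfp, 5 uM rhodamine-CoA and 12.5 uM BHQ-2-YbbR at pH 7.6 with 10 mM MgCl2.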
Active calls of the source: *; i = inactive; ? = inconclusive; . = not tested or not shown; ! = not confirmed by another sample; [ ] = dose if it differs, or a comment. Only some compounds are listed: those with a hit (about 8.7% of all), similar ones and a draw of the others. Calls follow the shape of the dose curve; as a rule, active = well fitted curve in the direction sought with a large enough effect; inconclusive = small, poorly fitted or top-dose-only effect, or another doubt; inactive = no such curve, though single readings can be large; an effect the other way counts as inactive or inconclusive. Potency is read from the fitted curve at half-maximal effect.

SMILES	BAZ2B block	G9a inh	JMJD2A Tudor inh	12-LOX inh	HP1b chromo inh	Sfp PPTase inh
COc1ccccc1C(=O)N/C(=C\c1ccccc1)C(=O)NC(C)C(=O)O (centres undefined)	-3.0%	-3.9%	-8.5%	2.7%	34.9%	17.8%
COc1cc2cc(C(c3nnnn3C3CCCC3)N3CCCCCC3)c(=O)[nH]c2cc1OC (centres undefined)	5.7%	12.6µM*	-14.1%	?	19.9%	3.1%
Cc1cc(/C=C(\C#N)C(=O)O)c(C)n1-c1ccc(Br)cc1	?	70.8µM*	-14.0%[11.4 µM]	-26.2%	-18.7%	2.1%
CC1=NN(c2cccc(C(=O)O)c2)C(=O)/C1=C\C=C\c1ccco1	10µM*	7.94µM*	8.91µM*	-16.7%	12.6µM*	-22.6%
Cn1cc(/C=N/NC(=O)c2ccccc2O)c2ccccc21	1.1%	1.4%	-24.5%	-6.5%	36.8%	8.9%
CC1=CC(C)(C)N2C(=O)C(=O)c3cc(OC(=O)c4ccco4)cc1c32	35.5µM*	35.5µM*	35.5µM*	?	31.6µM*	-4.1%
Cc1n[nH]c(=S)n1/N=C/c1ccccc1	-7.4%	10µM*	3.98µM*	0.9%	23.6%	4.2%
COC(=O)CC(C)CCC=C(C)C (centres undefined)	.	.	.	0.0%[176 µM]	.	.
c1ccc2c(Cc3c[nH]c4ccccc34)c[nH]c2c1	.	8.91µM*!	.	?	.	-0.4%
Cc1ccc(CN2CCNC(=O)C2CC(=O)O)cc1 (centres undefined)	6.3%	15.8µM*	-4.3%	-4.3%	36.5%	1.4%
COc1ccc(CNC(=O)CN(C)Cc2ccc(C(C)(C)C)cc2)cc1	22.4µM*	39.8µM*	2.82µM*	-28.2%	?	?
CC1CCCCN1C(=O)Cn1cnc2cc([N+](=O)[O-])ccc2c1=O (centres undefined)	?	-5.9%	14.1µM*	i	-14.3%	-0.6%
COc1ccc(-n2nc(C(=O)NCC(=O)NCCCN3CCCCCC3)c3ccccc3c2=O)cc1Cl	-2.1%	25.1µM*	-16.9%	-17.6%	26.5%	-21.2%
CC(=O)N1CCc2nn(CC(=O)Nc3ccc(F)c(F)c3)c(=O)cc2C1	.	.	.	27.5%	.	.
Cc1cc(Nc2cccc(F)c2)nc(-c2ccccc2)n1	.	.	.	-22.6%	.	.
S=C(NCc1cccnc1)NC1CC1	.	.	.	-23.5%	.	.
Cc1ccc2c(C)c(C(=O)N(Cc3ccc(N(C)C)cc3)C3CCS(=O)(=O)C3)oc2c1 (centres undefined)	12.6µM*	.	25.1µM*	-15.1%	?	-18.1%
COc1ccccc1-n1c(=S)[nH]c2c(sc(=S)n2-c2ccccc2C)c1=O	-23.6%	?	79.4µM*	-7.7%	?	-11.6%
COc1cccc(-c2nn(-c3ccccc3)cc2CO)c1	-4.2%	6.3%[59 µM]	-6.3%	10.6%	49.8%	9.1%
Cc1ccccc1CCNC(=O)C1CC2CCCC(C1)C2=O (centres undefined)	.	.	.	-2.6%	.	.
COCC1CCN(C(=O)c2cc(COc3ccc4ncccc4c3)on2)CC1	-1.3%	.	15.8µM*	3.3%	0.5%	13.4%
O=C(Cc1ccc(Br)cc1)NC1CCCc2ccccc21 (centres undefined)	-0.7%	8.5%	-2.1%	-64.5%	26.6%	12.7%
Nc1c(Cl)cc(C2=NCCn3c2c2ccccc2[n+]3[O-])cc1Cl	?	?	3.55µM*	-17.1%	44.8%	.
c1coc(CNC2CCCCC2)c1	?	?	7.08µM*	?	-42.1%	?
COC(=O)/C(=C/c1ccco1)NC(=O)c1ccc(Br)o1	13.5%	44.7µM*	-2.1%	-8.2%	51.6%	44.7µM*
SMILES	BAZ2B block	G9a inh	JMJD2A Tudor inh	12-LOX inh	HP1b chromo inh	Sfp PPTase inh
Cc1cc(C)cc(NC(=O)Cn2ccn(-c3ccc(F)c(F)c3)c(=O)c2=O)c1	.	.	.	56.5%	.	.
C=CCOc1ccc(CNc2ccc3[nH]c(=O)[nH]c3c2)cc1OC	-27.3%	44.7µM*	-11.3%	-2.3%	6.2%	4.6%
COc1ccccc1-n1c(SCC(=O)NCc2ccc3c(c2)OCO3)nc2cc([N+](=O)[O-])ccc21	-36.9%	?	50.1µM*	?	?	-83.9%
COc1ccc(C(=O)NN2C(=O)C3C4C=CC(O4)C3C2=O)cc1 (centres undefined)	0.1%	4.47µM*	-10.9%	10.8%	10.7%	22.4µM*
CC1=NN(c2ccccc2)C(=O)/C1=C\c1ccc(Oc2ccc([N+](=O)[O-])cc2[N+](=O)[O-])cc1	39.8µM*	44.7µM*	39.8µM*	-2.3%	?	-6.3%
O=C(O)c1ccccc1C(=O)NCc1ccccc1	10.1%	-27.8%[2.33 µM]	-17.6%	11.5%	50.0%	-4.4%
C/C(=N\NC(=O)c1ccccc1C)C(C)C	.	.	.	12.5%	.	.
O=C(Nc1ccccc1F)c1coc(=O)c(Br)c1	?	10.3%[59 µM]	?	?	4.5%	0.7%
Cn1nc(C(=O)Nc2ccc(F)cc2F)c2ccccc2c1=O	.	.	.	-5.1%	.	.
COc1cccc(CN2CCNC(=O)C2CC(=O)NC2CCOCC2)c1OC (centres undefined)	18.8%	44.7µM*	-1.6%	13.8%	37.9%	-4.7%
COCCOc1cc(-c2noc([C@@H]3CCCN3CC3CC3)n2)ccn1	.	.	.	34.6%[176 µM]	.	.
COc1ccc(S(=O)(=O)N[C@@H](CSCc2ccccc2)C(=O)O)cc1	?	50.1µM*	-17.2%	?	18.4%	-3.5%
CN(CC(=O)Nc1ccccc1Cl)C(=O)COC(=O)COc1ccc2oc3c(c2c1)CCCC3	.	.	.	9.2%	.	.
O=C(COc1ccc(Cl)cc1)Nc1c(-c2cccs2)nc2ccccn12	-7.2%	-11.3%	-14.1%	-21.4%	40.1%	-6.1%
O=C(O)C(c1c(-c2ccccc2)[nH]c2ccccc12)N1CCN(Cc2cccnc2)CC1 (centres undefined)	.	.	.	-1.7%	.	.
CCSCCNC(=O)c1c(C)noc1-c1cccc(F)c1	.	.	.	10.0%	.	.
COc1cccc(C2NC(=S)N(Cc3ccc(F)cc3)C(C)=C2C(C)=O)c1 (centres undefined)	.	.	.	44.7µM*	.	.
CCN1CCN(C(=O)c2cc3cc(F)ccc3[nH]2)CC1	-11.6%	-31.0%	-14.2%	295.5%	16.4%	1.2%
Cc1cccc2cc(C#N)c(SCC(=O)NNC(=O)Cc3ccccc3)nc12	5.7%	17.6%	-9.7%	0.0%	31.1%	-22.7%
COc1ccc(CN2CCc3c(c(=O)n4ncc(C(=O)N5CCN(c6ccc(F)cc6)CC5)c4n3C)C2)cc1	79.4µM*	3.5%[59 µM]	-11.2%	-6.7%	25.7%[57 µM]	.
CCn1nccc1C(=O)N1C[C@@H](Oc2ccccc2)C[C@H]1C(=O)NCCOC	.	.	.	-9.7%	.	.
CCc1ccc(OCC(=O)NNC(=S)NC(=O)C2CC2)c(Br)c1	?	10µM*	?	?	10.5%	15.4%
